A short description of assay [1]: NCI Yeast Anticancer Drug Screen. Data for the rad50 strain (AID 155).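 Note: 0% = growth of vehicle-only cultures of the same strain.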 Particulars: S. cerevisiae rad50 strain growth inhibition, stronger effect = higher value. A digest of the protocol:
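A DNA repair-deficient yeast mutant serves as the test organism; compound-induced growth inhibition is calculated against vehicle-treated cells.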

Assay [2] in a line: NCI Yeast Anticancer Drug Screen. Data for the mec2-1 strain (AID 157). The following applies: S. cerevisiae mec2-1 strain, stronger effect = higher value. Summed up: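 Readout is yeast growth inhibition, normalised to vehicle-treated controls, in the mec2-1 strain exposed to compound.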
Assay [3] in a line: NCI Yeast Anticancer Drug Screen. Data for the sgs1 mgt1 strain (AID 161).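 Note: 0% = growth of cultures given vehicle only.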 Particulars: S. cerevisiae sgs1 mgt1 strain, stronger effect = higher value. Summed up: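 Compounds are added to genetically altered yeast, and growth is compared with cultures given vehicle alone to give percent inhibition.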
The nature of assay [4]: NCI Yeast Anticancer Drug Screen. Data for the cln2 rad14 strain (AID 165).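 Note: 0% = growth equal to vehicle treated cultures.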 The following applies: S. cerevisiae cln2 rad14 strain, stronger effect = higher value. A digest of the protocol: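 Relative to vehicle controls, growth inhibition of compound-treated cln2 rad14 yeast was recorded.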
Assay [5] is described as follows: NCI Yeast Anticancer Drug Screen. Data for the bub3 strain (AID 167). The following applies: S. cerevisiae bub3 mutant strain, stronger effect = higher value. Summed up:
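Inhibition values come from growth of compound-treated mutant yeast normalised to vehicle-treated controls.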

A short description of assay [6]: NCI Yeast Anticancer Drug Screen. Data for the mlh1 rad18 strain (AID 175). The following applies: S. cerevisiae mlh1 rad18 strain growth inhibition, stronger effect = higher value. A digest of the protocol: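 Test agents were incubated with a yeast strain of defined genotype (DNA damage repair defect). Inhibition of growth was derived by comparison with vehicle-exposed cultures.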

Where [7] appears, read: at 5.0 µM (retest, dose inferred, filed as 0.5).
Where [8] appears, read: at 50.0 µM (retest, dose inferred, filed as 5.0).

Compounds without any hit were thinned out: in the full panel of roughly 79,000, 15% have a hit. Values without a mark were called inactive. Active and inactive are the calls of the source. Cut-off read from the data, not from the text of the source: active = growth inhibition above about 70%; inactive = the rest.

For `CCCCCCCCC1(C(=O)OCCN(CC)CC)CCCCC1`, the growth inhibition was 8% in assay [1] (setting [7]); 99% (active) in assay [1] (setting [8]); 99.8% (active) in assay [1] (at 50.0 µM); 0% in assay [2] (setting [7]); 100% (active) in assay [2] (setting [8]); 99.8% (active) in assay [2] (at 50.0 µM). Also, the growth inhibition in assay [3] (setting [7]) is 36%; in assay [3] (setting [8]) it was 99% (active); in assay [3] (at 50.0 µM), 99.5% (active); in assay [4] (setting [7]), 13%; in assay [4] (setting [8]), 100% (active); in assay [4] (at 50.0 µM), 99.8% (active). Moreover, the growth inhibition is 22% in assay [5] (setting [7]); 99% (active) in assay [5] (setting [8]); 99.2% (active) in assay [5] (at 50.0 µM); 12% in assay [6] (setting [7]); 98% (active) in assay [6] (setting [8]); 99.7% (active) in assay [6] (at 50.0 µM).

As to `O=C1OC(c2ccccc2)(c2ccccc2)CC1CN1CCOCC1` (stereo not given), the growth inhibition was -16% in assay [1] (setting [7]); 73% (active) in assay [1] (setting [8]); 87.8% (active) in assay [1] (at 50.0 µM); -4% in assay [2] (setting [7]); 87% (active) in assay [2] (setting [8]); 82.6% (active) in assay [2] (at 50.0 µM). Also, the growth inhibition in assay [3] (setting [7]) is -1%; in assay [3] (setting [8]), 84% (active); in assay [3] (at 50.0 µM) it was 90% (active); in assay [4] (setting [7]), -9%; in assay [4] (setting [8]), 72% (active); in assay [4] (at 50.0 µM), 66%. Further, the growth inhibition in assay [5] (setting [7]) was 1%; in assay [5] (setting [8]), 93% (active); in assay [5] (at 50.0 µM), 87% (active); in assay [6] (setting [7]) it was 2%; in assay [6] (setting [8]), 88% (active); in assay [6] (at 50.0 µM) it was 79.7% (active).

`Cc1ccc(S(=O)(=O)OCC(C)(C)C)cc1`: the growth inhibition in assay [1] (setting [7]) was -152%; in assay [1] (setting [8]), -169%; in assay [1] (at 50.0 µM) it was 8.4%; in assay [2] (setting [7]), -48%; in assay [2] (setting [8]), -59%; in assay [2] (at 50.0 µM) it was 2.05%. Besides, the growth inhibition was -63% in assay [3] (setting [7]); -69% in assay [3] (setting [8]); -2.7% in assay [3] (at 50.0 µM); -61% in assay [4] (setting [7]); -83% in assay [4] (setting [8]); -29.6% in assay [4] (at 50.0 µM). Also, the growth inhibition is -57% in assay [5] (setting [7]); 5% in assay [5] (setting [8]); 86.8% (active) in assay [5] (at 50.0 µM); -125% in assay [6] (setting [7]); -127% in assay [6] (setting [8]); 14.5% in assay [6] (at 50.0 µM).

As to `CC/C(C)=N/OC(=O)Nc1ccccc1`, the growth inhibition is 5% in assay [1] (setting [7]); 0% in assay [1] (setting [8]); 39.1% in assay [1] (at 50.0 µM); -22% in assay [2] (setting [7]); 5% in assay [2] (setting [8]); 17.2% in assay [2] (at 50.0 µM). Also, the growth inhibition was 2% in assay [3] (setting [7]); 20% in assay [3] (setting [8]); 64.7% in assay [3] (at 50.0 µM); 5% in assay [4] (setting [7]); 8% in assay [4] (setting [8]); 11.2% in assay [4] (at 50.0 µM). The growth inhibition is -74% in assay [5] (setting [7]); 2% in assay [5] (setting [8]); 0.05% in assay [5] (at 50.0 µM); 1% in assay [6] (setting [7]); 14% in assay [6] (setting [8]); 34% in assay [6] (at 50.0 µM).

Take `CCCCOC(=O)c1ccc(S(=O)(=O)c2ccc(C(=O)OCCCC)cc2)cc1`: the growth inhibition is 3% in assay [1] (setting [7]); -6% in assay [1] (setting [8]); 1.7% in assay [1] (at 50.0 µM); 3% in assay [2] (setting [7]); -3% in assay [2] (setting [8]); 28.4% in assay [2] (at 50.0 µM). The growth inhibition in assay [3] (setting [7]) is 5%; in assay [3] (setting [8]), -18%; in assay [3] (at 50.0 µM), 10%; in assay [4] (setting [7]), 5%; in assay [4] (setting [8]) it was -11%; in assay [4] (at 50.0 µM), -13.1%. The growth inhibition was 4% in assay [5] (setting [7]); -1% in assay [5] (setting [8]); 77.7% (active) in assay [5] (at 50.0 µM); 2% in assay [6] (setting [7]); -3% in assay [6] (setting [8]); 11.1% in assay [6] (at 50.0 µM).

In the case of `Oc1c(Cl)cc(Cl)cc1/C=C1\C=Nc2ccccc21`, the growth inhibition in assay [1] (setting [7]) was 1%; in assay [1] (setting [8]), -5%; in assay [1] (at 50.0 µM) it was 2.75%; in assay [2] (setting [7]), -11%; in assay [2] (setting [8]), 5%; in assay [2] (at 50.0 µM) it was 14.9%. For the same molecule, the growth inhibition in assay [3] (setting [7]) was -7%; in assay [3] (setting [8]) it was 5%; in assay [3] (at 50.0 µM), -14.2%; in assay [4] (setting [7]), 13%; in assay [4] (setting [8]), 20%; in assay [4] (at 50.0 µM), 13.6%. Besides, the growth inhibition in assay [5] (setting [7]) was 3%; in assay [5] (setting [8]), 23%; in assay [5] (at 50.0 µM), 5.2%; in assay [6] (setting [7]) it was -3%; in assay [6] (setting [8]), -3%; in assay [6] (at 50.0 µM), 4.95%.

For `Cc1ccc2ccc3c(CCN(C)C)cc4c(c3c2c1O)OCO4`, the growth inhibition is -1% in assay [1] (setting [7]); 22% in assay [1] (setting [8]); 90.8% (active) in assay [1] (at 50.0 µM); -4% in assay [2] (setting [7]); 57% in assay [2] (setting [8]); 67.3% in assay [2] (at 50.0 µM). The growth inhibition in assay [3] (setting [7]) is -1%; in assay [3] (setting [8]) it was 75% (active); in assay [3] (at 50.0 µM) it was 91.2% (active); in assay [4] (setting [7]), -1%; in assay [4] (setting [8]), 64%; in assay [4] (at 50.0 µM), 95.2% (active). In addition, the growth inhibition in assay [5] (setting [7]) was -2%; in assay [5] (setting [8]) it was 86% (active); in assay [5] (at 50.0 µM) it was 92.5% (active); in assay [6] (setting [7]), -5%; in assay [6] (setting [8]), 53%; in assay [6] (at 50.0 µM) it was 94.3% (active).

For `CCOC(=O)/C(=C\c1cccc(OC)c1)C(C)=O`, the growth inhibition in assay [1] (setting [7]) is -5%; in assay [1] (setting [8]), 90% (active); in assay [1] (at 50.0 µM), 90.2% (active); in assay [2] (setting [7]), -5%; in assay [2] (setting [8]), 96% (active); in assay [2] (at 50.0 µM) it was 91.7% (active). For the same molecule, the growth inhibition in assay [3] (setting [7]) was -11%; in assay [3] (setting [8]), 93% (active); in assay [3] (at 50.0 µM), 90% (active); in assay [4] (setting [7]) it was -14%; in assay [4] (setting [8]), 86% (active); in assay [4] (at 50.0 µM), 84.3% (active). The growth inhibition is 23% in assay [5] (setting [7]); 95% (active) in assay [5] (setting [8]); 88.3% (active) in assay [5] (at 50.0 µM); -16% in assay [6] (setting [7]); 95% (active) in assay [6] (setting [8]); 88.3% (active) in assay [6] (at 50.0 µM).

For the molecule `C(=C\[n+]1ccc2ccccc2c1)/c1ccccc1`, the growth inhibition in assay [1] (setting [7]) is -3%; in assay [1] (setting [8]), 35%; in assay [1] (at 50.0 µM) it was 80% (active); in assay [2] (setting [7]) it was -2%; in assay [2] (setting [8]), 12%; in assay [2] (at 50.0 µM) it was 26.9%. The growth inhibition was -4% in assay [3] (setting [7]); 38% in assay [3] (setting [8]); 68.7% in assay [3] (at 50.0 µM); -3% in assay [4] (setting [7]); -3% in assay [4] (setting [8]); 42.5% in assay [4] (at 50.0 µM). Further, the growth inhibition was -5% in assay [5] (setting [7]); 27% in assay [5] (setting [8]); 8% in assay [5] (at 50.0 µM); 10% in assay [6] (setting [7]); 10% in assay [6] (setting [8]); 74.9% (active) in assay [6] (at 50.0 µM).

For the molecule `Nc1c(-c2ccc(C3=NCCN3)cc2)[nH]c2cc(C3=NCCN3)ccc12`, the growth inhibition was 2% in assay [1] (setting [7]); 89% (active) in assay [1] (setting [8]); 32.3% in assay [1] (at 50.0 µM); 1% in assay [2] (setting [7]); 89% (active) in assay [2] (setting [8]); -29% in assay [2] (at 50.0 µM). Besides, the growth inhibition in assay [3] (setting [7]) was 14%; in assay [3] (setting [8]), 92% (active); in assay [3] (at 50.0 µM), 69.9%; in assay [4] (setting [7]) it was 13%; in assay [4] (setting [8]) it was 83% (active); in assay [4] (at 50.0 µM) it was 49.5%. The growth inhibition in assay [5] (setting [7]) was 22%; in assay [5] (setting [8]) it was 94% (active); in assay [5] (at 50.0 µM), 74.1% (active); in assay [6] (setting [7]) it was 3%; in assay [6] (setting [8]), 90% (active); in assay [6] (at 50.0 µM) it was -46.2%.
